From PubChem BioAssay (NCI)
Compounds without any hit were thinned out: in the full panel of roughly 83,000, 20% have a hit.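 Cells were grown in 96-well plates and exposed to the test compound at a single concentration for 48 hours; results are reported as percent growth, with values below 10 considered active.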 Values without a mark were called inactive. Active and inactive are the calls of the source.

Tested on: SNB-75 CNS
Test: NCI-60 one-dose screen, 48 h (100 = growth as untreated, 0 = no growth, -100 = all killed)
Conditions: 10 µM unless noted

Row | Structure (SMILES) | growth
1 | CS(=O)(=O)Nc1cc(-c2ccc3ncnc(Nc4ccc5c(cnn5Cc5ccccn5)c4)c3c2)cnc1Cl | 16.2%
2 | CO[C@H]1/C=C(/C)CCC[C@H](C)[C@H](O)[C@@H](C)C(=O)C(C)(C)[C@@H](O)CC(=O)O[C@@H]1/C(C)=C/c1csc(C)n1 | -32.1% (active)
3 | COc1ccc2nc3ccc(OC)cc3c(SCCCN)c2c1 | 89.3%
4 | CCCCCCCCCCCCCCCC(N)c1ccccc1 (configuration not stated) | 66.2%
5 | CC1=C(Nc2ccc(N3CCN(C)CC3)cc2)C(=O)c2cncnc2C1=O | 131%
6 | CN(C)c1ccc(/C=C/C(=O)c2ccc(-n3cc(CN4CCN(c5cc6c(cc5F)c(=O)c(C(=O)O)cn6C5CC5)CC4)nn3)cc2)cc1 | 68.1%
7 | CCN(CC)c1nc(SCc2ccccc2Cl)ncc1C | 97.8%
8 | CCN1CCN(Cc2cn(CC(=O)Nc3ccc4c(ccn4Cc4ccccc4)c3)nn2)CC1 | 86.8%
9 | O=C(O)[C@@H]1c2ccccc2-c2ccccc2[C@H]1C(=O)O | 93.3%
10 | O=C1CC(N2C(=O)/C(=C/C(Cl)=C\c3ccc([N+](=O)[O-])cc3)SC2=S)C(=O)N1c1ccc(Cl)cc1 (configuration not stated) | 17.2%
11 | CCc1ccc(Oc2cn[nH]c2-c2ccc(OCCc3ccc(F)cc3)cc2O)cc1 | 79%
12 | CC1(C)CCC(S(=O)(=O)c2ccc3c(c2)/C(=N\O)c2cc(S(=O)(=O)N4CCC(O)(c5cccc(C(F)(F)F)c5)CC4)ccc2-3)CC1 | -98.2% (active)
13 | Cc1cc(Cl)ccc1Nc1nc(C(F)(F)F)ccc1C(=O)N/N=C/c1ccc([N+](=O)[O-])cc1 | -12.2% (active)
14 | CCOC(=O)c1[nH]c(=O)c2c(C)nc(-c3ccccc3)cc2c1O | 118%
15 | Oc1ccc(CN2CCC(N3CCCCC3)CC2)c2cccnc12 | 25.4%
16 | COc1cccc([C@H]2c3[nH]c4ccccc4c3C[C@H]3C(=O)N(CCCCCCC(=O)NO)CC(=O)N23)c1 | 7.84% (active)

Row | Structure (SMILES) | growth
17 | C=CC(=O)NCc1ccc(Nc2nccc(-c3ccc(N4CCCC4)c(C#N)c3)n2)cc1 | 20.3%
18 | CC1=C(C(=O)OC(C)C)C(c2ccc3c(c2)OCO3)NC(=S)N1 (configuration not stated) | 95.2%
19 | CCOC(=O)Cn1c(O)c(N=Nc2ccc(S(N)(=O)=O)cc2)c2cc(Br)ccc21 | 78%
20 | O=C(Cn1c2c(c3ccccc31)CCCC2)Nc1ccc(-c2nc3ccccc3s2)cc1 | 106%
21 | COC(C(=O)[C@@H](O)[C@@H](C)O)[C@@H]1Cc2cc3cc(O[C@H]4C[C@@H](O[C@H]5C[C@@H](O)[C@H](O)C(C)O5)[C@H](O)C(C)O4)c(C)c(O)c3c(O)c2C(=O)[C@H]1O[C@H]1C[C@@H](O[C@H]2C[C@@H](O[C@H]3C[C@@H](O)[C@H](OC)C(C)O3)[C@@H](O)C(C)O2)[C@H](O)C(C)O1 (some centres not stated) | -57% (active)
22 | CCCCCCCCn1ccc2cc(NC(=O)CN3CCN(c4nc(C)cc(Cl)n4)CC3)ccc21 | 87%
23 | COc1ccc(/C=N/NC(=O)CCN2c3ccccc3Sc3ccccc32)cc1 | 80.1%
24 | CNC(=O)c1cc(Oc2ccc3c(c2)sc2nc(-c4cc(OC)c(OC)c(OC)c4)cn23)ccn1 | 50.3%
25 | CCCCCCNC(=O)Oc1ccc(/C(=C(/C)Cc2ccc(OC)cc2)c2ccc(OCCCN(C)C)cc2)cc1 | 65.9%
26 | Cn1ccnc1C(=O)C(=O)Nc1ccc(CC(=O)Nc2ccccc2)cc1 | 92.2%
27 | C=CCc1c(O)c(C(=O)/C=C/c2ccc(Cl)cc2)c(OC)c2ccoc12 | 80.1%
28 | C=C(CNCCc1ccc(O)cc1)[C@@H]1CC[C@]2(CO)CC[C@]3(C)[C@H](CC[C@@H]4[C@@]5(C)CCC(NCCO)C(C)(C)[C@@H]5CC[C@]43C)[C@@H]12 (some centres not stated) | -97.8% (active)
29 | CCOC(=O)CNP(=O)(OC[C@@H](Cc1ccccc1)NC(=O)c1cc2ccccc2s1)Oc1ccccc1 (some centres not stated) | 35.2%
30 | COc1ccc(OC)c(C(=O)/C=C/c2cc3c(c(OC)c2OC)OCO3)c1 | 52%
31 | C=C(C)[C@@H]1CC[C@]2(C)[C@H](CC=C3[C@@H]4[C@H](C)[C@@H](C)CC[C@]4(CO)CC[C@]32C)[C@@]1(C)CCCN | 18.5%
32 | O=C1/C(=C/c2ccc(F)cc2)COc2ccc(O)cc21 | 83.7%
